A number with no mark means an inactive call. Activity calls are given as the source filed them. Cut-off read from the data, not from the text of the source: active = inhibition above about 28%; inactive = the rest.

This test is described as follows: StAR promoter reporter inhibitors, counter-screen for LRH-1 inverse agonist project, cell-based, luminescence, high throughput (AID 651611). Particulars: StAR promoter luciferase reporter counterscreen, at 3.6 µM, active compounds read high. A general note: Counterscreens check selectivity or assay interference.
For orientation: inhibition means the relative decrease from the control value, in per cent. For the compound `Cc1ccc(C2CC(C(F)(F)F)n3nc(C(=O)NCc4ccco4)cc3N2)cc1` (centres undefined), the inhibition is 0.64%.
Regarding `Cc1ccccc1Oc1nc2c(C)cccn2c(=O)c1/C=C(\C#N)C(=O)NC1CCS(=O)(=O)C1` (centres undefined), the inhibition was 8.01%.
`CC(NC(=O)CCl)c1ccccc1Br` (centres undefined): the inhibition was 23.9%.
`O=C(Cn1cc(COc2ccc(C(=O)c3ccccc3)cc2)nn1)c1ccc(O)cc1`: the inhibition is 25.8%.
For `COc1cc2c(cc1OC)-c1c(OC)c(OC)cc3ccnc(c13)C2=O`, the inhibition is 41.2% (active).
As for `CN(C)c1ccc(C=c2c3ccccc3n3c2c2ccccc2[n+]3C)cc1`, the figure is 54.9% (active).
Take `CSc1nc(SCC(=O)NCc2ccco2)c2c3c(sc2n1)COC(C)(C)C3`: the inhibition is 6.43%.
`Cc1nc2cc(N3CCCCC3)c(NC(=O)c3cccnc3)cc2c(=O)n1Cc1ccccc1`: the inhibition was 10.7%.
Consider `O=C(C[C@H]1CC[C@@H]2[C@H](COC[C@H](O)CN2Cc2cccc(C(F)(F)F)c2)O1)NCCc1ccccc1`, for which the inhibition is 2.1%.
As for `Cc1ccc(-c2csc(NC(=O)C3CCN(S(=O)(=O)c4cccs4)CC3)n2)cc1`, the figure is 15.3%.
`C/C(=N\N=C(N)N)c1cc(Cl)ccc1Cl`: the inhibition was 26.9%.
In the case of `Cc1cccc(NC(=O)CSC2=NN3CCCC(=O)N=C3S2)c1C`, the inhibition was -10.1%.
`CCN(CC)c1nc(C)c(C(C)=O)cc1C#N`: the inhibition was 1.34%.
For `COc1cc(-c2cc(-c3ccc(O)cc3)nc(N)c2C#N)ccc1O`, the inhibition was 36.1% (active).
As to `COc1cccc(C(C)(O)c2nc(-c3ccc(S(C)(=O)=O)cc3)cs2)c1` (centres undefined), the inhibition was 7.7%.
As for `O=C(Nc1nc(-c2ccccn2)cs1)c1ccc([N+](=O)[O-])o1`, the inhibition was 32% (active).
Turning to `COc1cc(C)c(C(=O)Oc2cc(C)c(C(=O)O)c(O)c2C)c(O)c1C`, the inhibition was 14.9%.
Take `CC1(C)Cc2c(sc3nc(SCC(=O)NCc4ccco4)n(-c4ccccc4)c(=O)c23)CS1`: the inhibition was 14%.
With `CC(=O)Nc1cccc(C(=O)OCC(=O)N2CCN(C(=O)COC(=O)c3cccc(NC(C)=O)c3)CC2)c1` the figure was 21.9%; with `COc1ccc(NC(=O)COC(=O)/C=C/C(=O)OCC(=O)Nc2ccc(OC)c(Cl)c2)cc1Cl`, 6.28%.
`Cc1nnsc1C(=O)NC1CCCc2c1cnn2-c1ccc(F)cc1F` (centres undefined): the inhibition was 19.6%.
For `NS(=O)(=O)c1ccc(CCNC(=O)COc2ccc3c4c(c(=O)oc3c2)CCC4)cc1`, the inhibition is 13.4%.
With `Cc1ccc(NC(=O)CSc2nnc(-c3n[nH]c4ccccc34)n2-c2ccccc2)c(C)c1`, the inhibition was 3.14%.
As for `CNc1c2cccc(C)c2nc2c(C(=O)NCCN(C)C)cccc12`, the figure is 80.3% (active); as for `O=C(CCl)Nc1ccc(S(=O)(=O)NC2=NCCCCC2)cc1`, 41.5% (active).
As for `Cc1ccc(Sc2ccc(NC(=O)CCl)cc2)cc1C`, the figure is 0.02%.
Regarding `O=C1/C(=C\c2ccc(Cl)c(Cl)c2)CN(C(=O)CCN2CCOCC2)C/C1=C/c1ccc(Cl)c(Cl)c1`, the inhibition is 67.9% (active).
As to `Cc1c(C)c2ccc(OCC(=O)N3CC[C@@]4(O)CCCC[C@H]4C3)cc2oc1=O`, the inhibition is 14.5%.
For `COc1ccc(N2CCN(C(=O)CSc3nnc(-c4cc5ccccc5cc4O)n3C)CC2)cc1`, the inhibition is 19.8%.
Take `CCc1ccccc1NC(=O)CSc1nnc([C@@H]2CCCN2C(=O)OC(C)(C)C)o1`: the inhibition was 16.4%.
Consider `Cc1cc(Br)ccc1NC(=O)CN1C(=O)CCC1=O`, for which the inhibition was 7.63%.
Turning to `O=C(c1ccc(=O)n(Cc2ccccc2)n1)N1CCN(C/C=C/c2ccccc2)CC1`, the inhibition is 2.26%.
With `CCc1c(C)nc(SCC(=O)Nc2ccc3c(c2)OCCO3)[nH]c1=O`, the inhibition was 14.5%.
As to `O=C(Nc1ccc(N2CCOCC2)c(Cl)c1)c1ccc([N+](=O)[O-])o1`, the inhibition is -80.2%.
For `COc1ccccc1NC(=O)CN1CCN(CC(=O)Nc2ccc3c(c2)OCCO3)CC1`, the inhibition was 6.64%.
For the compound `Cc1cccc(NC(=O)CSc2ccc(-c3ccco3)nn2)c1C`, the inhibition was 4.66%.
As for `S=C(NCc1ccccc1)Nc1ccncc1`, the figure is 9.38%; as for `Cn1cccc1C(=O)OCC(=O)N1CCN(c2ccccc2)CC1`, 2.85%.
As to `CN(C)c1ccc(CNc2ncnc3sccc23)cc1`, the inhibition is 2.38%.

The values above are taken from PubChem BioAssay.
